The first assay has as its target ZNF20. The experiment in a line: pooled miR-30 sensor sort-seq; sequence = guide strand. The following applies: shRNA.
Turning to TTCAATGTTCTGAACTTTCCAT, the sensor-assay potency score (higher = more potent) was -0.266. In the case of TTCTATATGGATTCTCTCCATA, the sensor-assay potency score (higher = more potent) is -1.01. The same measure, in the same setting: the value for TAAGACTTAGATTTCTCCTGGG was 0.935; that for TGAAGTTGTGAAGCACATCTAA was -0.501. On the same count and under the same terms, to TTTCACATGGTGTTATTCCAGG belongs -0.755; to TATTAAGAGATGAATGACCCGT, -0.0204; to TTTCTCTTTAGTGCAAGCTTTA, -0.882. The same measure, in the same setting: the value for TTTCTCTCCACTGTGCGTCCTT was -0.157.

TTGTATTACGAAACCATCCAAG came in with a sensor-assay potency score (higher = more potent) of -0.687. TTTCTGTACATTCTTTACCATC displayed a sensor-assay potency score (higher = more potent) of -1.72. TACCACAGTGCTTACATTCATA came in with a sensor-assay potency score (higher = more potent) of -0.662. Consider TAGTGCAAGCTTTATCATGTGA, for which the sensor-assay potency score (higher = more potent) is -0.356.

The target of the next assay is ZNF213. The description is as above. The settings on record: shRNA.
TTGAGCCCAAAACCCAGGGTGG came in with a sensor-assay potency score (higher = more potent) of -1.3. Still for that read-out and setting: the value for TTTCACTGGCTGCTTCTGTAGG was -0.917.

Sequence TCACTTTGGCCTTTGAGCCCAA yielded a sensor-assay potency score (higher = more potent) of -0.58.

In the case of TTCTGTAGGTCCTCCACCAAGG, the sensor-assay potency score (higher = more potent) was -1.39. Same read-out and setting: the value for TGTCTGGCCTGGCACCACCGGC was -1.68; that for TGTAGGTCCTCCACCAAGGCGA was -0.787. On the same count and under the same terms, the value for ATCCCTGCCATCCTCATGCTGG was -1.09; that for TCGGGTTCCGCCTCCTCCGAGG was -1.19; that for TTTGAGCCCAAAACCCAGGGTG was -0.556. In turn, TCACTGGCTGCTTCTGTAGGTC returned a sensor-assay potency score (higher = more potent) of -0.833. Same read-out and setting: the value for TAATACTCTTCTGTTGCCCTTT was 0.353; that for TTCGGAATCCCTGCCATCCTCA was -0.738.

The target of another assay is ZNF214. The assay is described as above. The following applies: shRNA.
Take TCTGATGAAAGTGAACTCCGGA: the sensor-assay potency score (higher = more potent) was 0.913. On to TAGAACTGTGACTAAAACCCTT, for which the sensor-assay potency score (higher = more potent) was -0.352. In the case of TTAACCATTCCTGACACTGGGA, the sensor-assay potency score (higher = more potent) is -0.384.

The sequence TTATAGAATTTCTCTTCTGTGT had a sensor-assay potency score (higher = more potent) of -0.222. Same read-out and setting: to TCTTTGATGAGTGTGAAGCTTT belongs -0.426; to TGAGCTGTGACTAAAGTCCTTT, -0.611. On to TAAACTTTGATTAAAGCTGTTA, for which the sensor-assay potency score (higher = more potent) is -0.478. Sequence TATACAAGTCTGATCTCTGAGA came in with a sensor-assay potency score (higher = more potent) of -0.855. Still for that read-out and setting: to TTGGATGTCTATACAAGTCTGA belongs 0.602; to TCTTGTGGAAAACACACCGTGA, -0.342.

Sequence TCTACTGACATGACATTTGTGT displayed a sensor-assay potency score (higher = more potent) of 0.423. In turn, TTTTATAGAATTTCTCTTCTGT returned a sensor-assay potency score (higher = more potent) of 1.04.

Another assay concerns the target ZNF219. The description is as above. The following applies: shRNA.
TACTTGAGCGAGCCGGACTGGG: the sensor-assay potency score (higher = more potent) is -1.26. Sequence TTTATTGGGGACACGACTCTGC gave a sensor-assay potency score (higher = more potent) of 0.537. The same measure, in the same setting: the value for TGGAGTATCGCTGCAGATCCAG was -1.26.

These data come from the OligoGym collection.
Also: reference of the scale not given here.
